This excerpt belongs to a sample that is enriched for hits.
Dicer processing – inhibitors of Dicer pre-microRNA processing, primary screen, biochemical, cat-ELCCA, chemiluminescence. Endoribonuclease Dicer (Homo sapiens), Q9UPY3. cat-ELCCA pre-miR-21 Dicer processing; stronger effect = higher value. z-score at 25 µM. 47,000 compounds, 6% hits. AID 1347074, 2019; in the data active = z-score above about 3, passing the limit was not always enough;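 note: plate controls were vehicle for no effect and no enzyme for full effect; higher signal means more uncleaved substrate so more Dicer inhibition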
Starred values were filed as active, the others as inactive.

SMILES | Dicer processing
CCCCOc1ccc(N2C(=O)C3C4c5ccccc5C(CO)(c5ccccc54)C3C2=O)cc1 (centres undefined) | 3.3*
O=C1c2oc3ccccc3c(=O)c2C(c2ccc(O)cc2)N1Cc1ccccc1Cl (centres undefined) | 1
CCCC(=O)c1cc2cc(Br)ccc2oc1=O | -0.31
C/C(=N\OC(=O)Nc1c(-c2c(Cl)cccc2Cl)noc1C)c1ccc(F)cc1 | 0.81
CCOC(=O)C(NC(=O)c1cccc(C)c1)(Nc1cccc(C)n1)C(F)(F)F (centres undefined) | -1.6
CCCC(=O)N(c1ccc2oc(=O)sc2c1)S(=O)(=O)c1ccc(OC)cc1 | -2.1
O=C1CC(c2ccccc2)Cc2nc(NCc3ccco3)ncc21 (centres undefined) | 3.9*
CCN(C1CCCCC1)S(=O)(=O)c1cccc2c(N)cccc12 | -0.28
Cc1ccc(O)c(C2Nc3ccccc3-c3cc(C)nn32)c1 (centres undefined) | -0.31
NNC(=O)C(Cc1ccc(O)cc1)NC(=O)OCc1ccccc1 (centres undefined) | -0.7
COc1cccc(Nc2nc3ccccc3s2)c1 | 0.59
COc1ccccc1C1Nc2ccccc2-c2cc(C)nn21 (centres undefined) | 0.8
O=C1c2ccccc2-c2c1c1ccccc1c(=O)n2Cc1ccc(F)cc1 | 0.38
O=C(O)C1(c2ccc(O)cc2)CCCC1 | 2.3
O=C(Nc1ccncc1[N+](=O)[O-])c1cccs1 | 3.5*
O=C(O)c1cc2cc([N+](=O)[O-])ccc2s1 | 0.05
CCc1ccc(Oc2coc3cc(OC(=O)c4cccs4)ccc3c2=O)cc1 | 0.08
COc1ccc(Nc2sc(C(C)=O)cc2[N+](=O)[O-])cc1 | 1.4
CC1(C)CC(NCC(=O)N2c3ccccc3Sc3ccc(Cl)cc32)CC(C)(C)N1 | 3.3*
N#C/C(=N\OC(=O)c1ccc(C(F)(F)F)cc1)S(=O)(=O)c1cccs1 | 5.5*
Clc1ccc(OCc2nc3c4c5c(sc4ncn3n2)CCCC5)cc1 | 1.2
CCOC(=O)CSC(=S)Nc1ccc(OC)cc1 | 0.88
Cc1ccc(/C=C/c2onc3c(=O)[nH]nc(C)c23)cc1 | -1.3
O=C1CC(N2CCN(c3ccc(O)cc3)CC2)C(=O)N1c1ccccc1 (centres undefined) | -1.4
Cc1oc(-c2ccccc2)cc1C(=O)/C=C/N(C)C | 1.7
SMILES | Dicer processing
COC(=O)c1ccc(C2c3c(oc4ccccc4c3=O)C(=O)N2c2ccc(C)cn2)cc1 (centres undefined) | 0.93
COc1ccc(O)c(C2=NN3C(C2)c2ccccc2OC3c2ccc(O)c(OC)c2)c1 (centres undefined) | 2.6
O=C1CC(c2cccs2)CC2=C1C(c1cccc(O)c1)Nc1ccccc1N2 (centres undefined) | 3.2*
O=C(CS(=O)(=O)c1ccc(Br)cc1)c1ccccc1 | 3.8*
CSc1cccc(NC(=O)N(Cc2ccccc2)C(=O)CC#N)c1 | -1.2
Cc1onc(-c2c(Cl)cccc2Cl)c1NC(=O)NC(C)(C)C | 1.7
COc1ccccc1N1CCN(c2ncc3c(n2)CCCC3=O)CC1 | 1.5
Cc1ccsc1C1Nc2ccc3ccccc3c2C2=C1C(=O)CCC2 (centres undefined) | -1.2
Cc1cc(C)c2nc(-c3ccc(C(C)(C)C)cc3)oc(=O)c2c1 | -1.4
O=C(Nc1cccc(-c2nc3ccccc3o2)c1)c1ccc([N+](=O)[O-])o1 | 3.5*
CC1CC(=O)c2cnn(-c3nc4ccccc4s3)c2C1 (centres undefined) | 3*
N[C@@H](Cc1ccc([N+](=O)[O-])cc1)C(=O)O | -0.81
CCCc1nn(C)c(C(N)=O)c1[N+](=O)[O-] | 5.5*
CC1=C(C(=O)OCC2CCCO2)C(c2coc3ccc(Cl)cc3c2=O)C2=C(CCCC2=O)N1 (centres undefined) | 2.1
Fc1ccc(C2CC(c3c(F)cccc3Cl)n3ncnc3N2)cc1 (centres undefined) | -0.82
CC(=O)Nc1nc2ccc(NC(=O)c3c([N+](=O)[O-])cnn3C)cc2s1 | 1.1
O=S(=O)(c1ccccc1)n1nc(-c2ccccc2)nc1NCc1ccccc1 | 1.5
CCOc1ccccc1CNc1nc2ccccc2n1CCN(CC)CC | 5.3*
CC(=O)Nc1ccc2nc(-c3ccc(-c4nc5ccc(NC(C)=O)cc5[nH]4)cc3)[nH]c2c1 | -1
O=S(=O)(Nc1ccc2oc(-c3ccccc3F)nc2c1)c1ccccc1 | -0.51
O=S(=O)(NC1CCN(Cc2ccccc2)CC1)c1cccc(C(F)(F)F)c1 | 3*
NC(=S)NNc1ccc(Cl)c(Cl)c1 | 2.3
Cc1cc(C)c(N2C(=O)C3ON(c4ccccc4)C(c4ccncc4)C3C2=O)c(C)c1 (centres undefined) | 0.88
CC(C)c1nnc(N2C(=O)c3oc4ccccc4c(=O)c3C2c2ccccc2)s1 (centres undefined) | 0.48
COc1ccc([N+](=O)[O-])c(OC)c1C(=O)NC(=O)Oc1c(Cl)cc(F)cc1Cl | -0.58
SMILES | Dicer processing
CN(C)c1ccc(/C=C/c2nc3ccccc3c(=O)[nH]2)cc1 | 5.5*
Fc1ccc2nc3c(nc2c1)CCCC3 | -1.3
O=S(=O)(NC1CCN(Cc2ccccc2)CC1)c1cccs1 | 10
CC1CCCC(N2CCN(Cc3ccc(Cl)cc3)CC2)C1 (centres undefined) | 0.84
CCOC(=O)Cn1c(-c2cccs2)nc(-c2ccccc2)c1-c1ccccc1 | 0.33
COc1ccc(-c2cc(-c3nc4c5c(ncn4n3)CCC5)[nH]n2)cc1 | -0.65
CCOc1ccc(NC2CC(=O)N(c3ccc(OC)cc3OC)C2=O)cc1 (centres undefined) | -1.9
CSC1=N/C(=C\c2ccc(OCC(=O)O)cc2)C(=O)S1 | 0.3
COc1ccc(S(=O)(=O)N2CCN(C)CC2)c2ccccc12 | 6.1*
CC1CN(c2nc3ccccc3nc2SCC(=O)NC2CCCCC2)CC(C)O1 (centres undefined) | 1.7
O=S(=O)(NCc1ccc(C(F)(F)F)cc1)c1c(Cl)cc(C(F)(F)F)cc1Cl | -1.4
C=CCOc1ccc(C2c3c(oc4ccccc4c3=O)C(=O)N2c2nnc(C(C)C)s2)cc1 (centres undefined) | 0.45
Cc1ccc(SCC(=O)Nc2c(Br)cnn2C)cc1 | -0.47
COc1ccc(C2N=C(N)Nc3nc4ccccc4n32)cc1 (centres undefined) | -0.05
Fc1ccccc1-c1nc(-c2cccnc2)no1 | -0.64
Cc1c(C)c(C)c(CSCC(=O)Nc2ccc(F)c(Cl)c2)c(C)c1C | 0.31
c1ccc(-c2nc(NCCN3CCOCC3)c3ccccc3n2)cc1 | 3.3*
CCOC(=O)C1=C(C)NC2=C(C(=O)CC(c3ccc(Cl)cc3)C2)C1c1ccc(OCC)cc1 (centres undefined) | 3.4*
Cc1ccc(NCN2C(=O)c3ccccc3C2=O)c(C)c1 | 0.9
COc1cc(CCC(C)N)ccc1O (centres undefined) | -2.2
CC(C)NC(=O)c1cc2n(n1)C(C(F)(F)F)CC(c1ccc(Br)cc1)N2 (centres undefined) | 1.8
